Data on 55 compounds can be found in ChEMBL document CHEMBL4513146, “CO-ADD screening of Karazin Kharkiv National University (Ukraine) compounds”.

Entries with a potency or affinity are not part of this list.

One test concerns Staphylococcus aureus. The note with it: Concentration 32 ug.mL-1;; ASSAY_TEST Inhibition of Bacterial Growth; detection method Absorption (OD600); MEDIA CAMHB; plate type 384well; NBS; CORNING #3640; time 18 hr.
The next test has as its system Escherichia coli. To be noted: Concentration 32 ug.mL-1;; ASSAY_TEST Inhibition of Bacterial Growth; detection method Absorption (OD600); MEDIA CAMHB; plate type 384well; NBS; CORNING #3640; time 18 hr.

Turning to `CCCCc1ccc(NC(=O)Cn2nc3ccc(-c4ccc(C)c(C)c4)nn3c2=O)cc1`, the values for the Inhibition in the test on Staphylococcus aureus and in the test with Escherichia coli were 7.91% and -1.54%, respectively.

Consider `O=C(Cn1nc2c(N3CCN(c4ccccc4)CC3)nccn2c1=O)Nc1ccc2c(c1)OCO2`, for which the Inhibition – broadly, the drop in the measured response relative to a control, in per cent – in the test on Staphylococcus aureus is 13.69%; in the test on Escherichia coli, 0.21%.

Turning to `COc1ccc(-c2cc3c4nnc(CCC(=O)NCc5ccc(OC)c(OC)c5)n4ccn3n2)cc1`, the Inhibition is 6.96% in the test with Staphylococcus aureus and -5.17% with Escherichia coli.

With `O=c1c2sccc2n2c(=O)n(Cc3cccc(F)c3)nc2n1Cc1cccs1`, the Inhibition with Staphylococcus aureus is on record as -6.6%; with Escherichia coli, -12.16%.

Take `Cc1ccc(C)c(S(=O)(=O)Nc2ccc3nncn3n2)c1`: the Inhibition in the test on Staphylococcus aureus is on record as 15.24%; in the test on Escherichia coli it was 1.21%.

Consider `Cc1nnc2c(=O)n(CC(=O)Nc3ccccc3Cl)c3ccccc3n12`, for which the results for the Inhibition in the test on Staphylococcus aureus and in the test on Escherichia coli were 10.77% and -2.02%, respectively.

Take `COc1cc(OC)c(NC(=O)Cn2nc3c(N4CCOCC4)nccn3c2=O)cc1Cl`: the Inhibition in the test on Staphylococcus aureus is 4.84%; in the test on Escherichia coli, -1.96%.

`Cc1nnc2c(=O)n(CC(=O)Nc3ccc(F)cc3F)c3ccccc3n12`: the Inhibition is 10.56% with Staphylococcus aureus and -0.32% with Escherichia coli.

Turning to `O=C(Cn1nc2c(Sc3ccccc3)nccn2c1=O)Nc1ccc2c(c1)OCCO2`, the Inhibition with Staphylococcus aureus is recorded as -4.66%; in the test on Escherichia coli, -0.55%.

As to `N#CCn1nc2n(Cc3ccc(F)cc3)c(=O)c3ccccc3n2c1=O`, the Inhibition in the test on Staphylococcus aureus is listed as 1.37%; in the test with Escherichia coli, -10.2%.

Take `Cc1ccc(-c2ccc3nnc(CCC(=O)NCc4cccc(Br)c4)n3n2)cc1`: the results for the Inhibition in the test on Staphylococcus aureus and in the test on Escherichia coli were 12.72% and -0.13%, respectively.

As for `Cc1ccc(Cl)cc1NC(=O)Cn1nc2c3c4c(sc3ncn2c1=O)CCCCC4`, the Inhibition was 5.6% in the test on Staphylococcus aureus and -1.7% in the test on Escherichia coli.

As to `COc1cccc(-n2ccn3c(SCC(=O)N4CCN(c5ccc(F)cc5)CC4)nnc3c2=O)c1`, the Inhibition is on record as 6.4% with Staphylococcus aureus and -17.03% in the test on Escherichia coli.

For `CC(C)c1ccc(NC(=O)CSc2nnc3c(=O)n(-c4ccccc4)ccn23)cc1`, the Inhibition in the test with Staphylococcus aureus is 3.45%; with Escherichia coli, -7.12%.

As to `COc1cccc(NC(=O)Cn2c(=O)c3nnc(C(C)C)n3c3ccccc32)c1`, the Inhibition is reported as 22.3% in the test on Staphylococcus aureus and 0.77% with Escherichia coli.

For `Cc1ccc(Oc2nc3ccccc3n3c(=O)n(CC(=O)Nc4ccccc4C(F)(F)F)nc23)cc1`, the Inhibition with Staphylococcus aureus is reported as 11.78%; in the test on Escherichia coli it was 1.07%.

On to `Cc1cc(C)c(NC(=O)Cn2nc3ccc(SC4CCCCC4)nn3c2=O)c(C)c1`, for which the Inhibition in the test with Staphylococcus aureus is recorded as 7.62%; in the test on Escherichia coli it was -6.45%.

In the case of `CCOc1ccccc1NC(=O)Cn1nc2c(Sc3cccc(C)c3)nccn2c1=O`, the Inhibition in the test with Staphylococcus aureus is given as 3.15%; with Escherichia coli, -1.9%.

Regarding `Cc1oc(-c2cccc(Cl)c2)nc1CSc1nc2ccccc2n2c(C)nnc12`, the Inhibition in the test on Staphylococcus aureus amounted to 0.94%; in the test on Escherichia coli it was 1.96%.

Consider `CCOC(=O)c1ccccc1NC(=O)Cn1nc2c3sc(N4CCCC4)nc3ncn2c1=O`, for which the Inhibition was 11.36% with Staphylococcus aureus and -3.52% in the test on Escherichia coli.

Turning to `CCOc1ccccc1CNC(=O)CCc1nnc2ccc(-c3ccccc3)nn12`, the results for the Inhibition with Staphylococcus aureus and with Escherichia coli were 9.42% and -2.56%, respectively.

As to `O=C(CSc1nc2ccccc2n2cnnc12)Nc1cc(C(F)(F)F)ccc1Cl`, the figures for the Inhibition with Staphylococcus aureus and in the test on Escherichia coli were 6.84% and -4.72%, respectively.

For `COc1cccc(Oc2nccn3c(=O)n(CC(=O)NC4CCCCC4)nc23)c1`, the Inhibition in the test with Staphylococcus aureus was 3.01%; in the test on Escherichia coli, -4.58%.

As to `Cc1ccc(NC(=O)Cn2nc3ccc(-c4ccc(C)c(C)c4)nn3c2=O)cc1`, the Inhibition is on record as 12.01% in the test with Staphylococcus aureus and -5.02% in the test on Escherichia coli.

`CCc1ccc(N(Cc2ccc(OC)cc2)S(=O)(=O)c2cccn3c(C)nnc23)cc1`: the Inhibition is on record as 5.17% in the test on Staphylococcus aureus and -2.97% with Escherichia coli.

`Cc1ccc(Sc2ccc3nn(CC(=O)Nc4cccc(Cl)c4)c(=O)n3n2)cc1`: the figures for the Inhibition in the test on Staphylococcus aureus and in the test on Escherichia coli were -1.85% and -11.91%, respectively.

`CCOc1ccc(-n2ccn3c(SCC(=O)NCc4cccc(OC)c4OC)nnc3c2=O)cc1`: the Inhibition with Staphylococcus aureus is reported as 12.04%; in the test with Escherichia coli it was -1.13%.

Consider `CCCCOc1ccc(-c2cc3c4nnc(SCC(=O)N(C)c5ccc(F)cc5)n4ccn3n2)cc1`, for which the Inhibition is reported as -20.91% with Staphylococcus aureus and -5.6% with Escherichia coli.

In the case of `O=C(Cn1nc2ccc(C(=O)NCc3ccccc3)cn2c1=O)Nc1ccc2c(c1)OCO2`, the Inhibition in the test on Staphylococcus aureus was 7.86%; with Escherichia coli, -0.58%.

`CC(C)Cc1ccc(S(=O)(=O)Nc2ccc3nncn3n2)cc1`: the Inhibition is listed as 13.61% in the test on Staphylococcus aureus and 2.12% with Escherichia coli.

Regarding `COc1cc(OC)c(NC(=O)Cn2nc3c(SC4CCCCC4)nccn3c2=O)cc1Cl`, the Inhibition in the test with Staphylococcus aureus was 7.52%; in the test on Escherichia coli, -4.1%.

Turning to `COc1ccc(N(Cc2ccc(C)cc2)S(=O)(=O)c2ccc3nnc(C)n3c2)cc1`, the figures for the Inhibition in the test with Staphylococcus aureus and in the test with Escherichia coli were -1.53% and -8.35%, respectively.

On to `CCCCOc1ccc(-c2cc3c4nnc(SCC(=O)Nc5cc(C)ccc5C)n4ccn3n2)cc1`, for which the Inhibition with Staphylococcus aureus is reported as -14.19%; in the test on Escherichia coli, -10.44%.

As for `O=C(Cn1nc2c(Sc3ccccc3)nccn2c1=O)Nc1cccc(Cl)c1F`, the values for the Inhibition in the test with Staphylococcus aureus and with Escherichia coli were 9.57% and -0.62%, respectively.

As to `COC(=O)c1cccc(NC(=O)Cn2nc3c(Sc4ccc(C)cc4C)nccn3c2=O)c1`, the Inhibition is on record as 10.39% in the test with Staphylococcus aureus and -5.72% with Escherichia coli.

As to `CC(C)c1nnc2c(SCC(=O)Nc3ccccc3Br)nc3ccccc3n12`, the Inhibition with Staphylococcus aureus is listed as 6.58%; with Escherichia coli, -0.85%.

As to `COc1cccc(NC(=O)Cn2nc3ccc(-c4ccc(Cl)cc4)nn3c2=O)c1`, the Inhibition with Staphylococcus aureus is -8.23%; in the test with Escherichia coli it was -11.86%.

For `COc1ccc(N2CCN(C(=O)Cn3nc4ccc(-c5ccccc5)nn4c3=O)CC2)cc1`, the Inhibition in the test with Staphylococcus aureus is reported as 15.35%; with Escherichia coli, 1.42%.

For the compound `Cc1nnc2c(=O)n(CC(=O)Nc3ccc(Br)cc3)c3ccccc3n12`, the figures for the Inhibition with Staphylococcus aureus and in the test with Escherichia coli were -6.47% and 5.5%, respectively.

Consider `COc1cccc(Sc2nc3ccccc3n3c(=O)n(CC(=O)N4CCCc5ccccc54)nc23)c1`, for which the Inhibition in the test on Staphylococcus aureus was -3.45%; with Escherichia coli it was -7.6%.

As for `Cc1cccc(C)c1NC(=O)Cn1nc2c3c4c(sc3ncn2c1=O)CCCC4`, the Inhibition in the test on Staphylococcus aureus is on record as 7.51%; in the test on Escherichia coli, -3.38%.

In the case of `Cc1nnc2c(SCC(=O)N3CCN(c4ccccc4F)CC3)nc3ccccc3n12`, the Inhibition came out at 19.81% with Staphylococcus aureus and 5.15% with Escherichia coli.

On to `O=C(Cn1nc2c(N3CCOCC3)nccn2c1=O)NCc1ccccc1Cl`, for which the Inhibition in the test on Staphylococcus aureus is 17.61%; with Escherichia coli, 4.36%.

In the case of `Cc1nnc2c(S(=O)(=O)N(Cc3ccccc3)c3ccc(C(C)C)cc3)cccn12`, the Inhibition in the test on Staphylococcus aureus is listed as 6.07%; with Escherichia coli, -2.4%.

Turning to `COC(=O)c1cccc(NC(=O)Cn2nc3c(N4CCC(C)CC4)nccn3c2=O)c1`, the Inhibition in the test with Staphylococcus aureus is recorded as -12.03%; with Escherichia coli, -9.95%.

In the case of `Cc1ccccc1Oc1nc2ccccc2n2c(=O)n(CC(=O)NCc3ccc4c(c3)OCO4)nc12`, the figures for the Inhibition with Staphylococcus aureus and with Escherichia coli were 13.3% and 0.04%, respectively.

In the case of `O=C(CSc1nnc2c(=O)n(Cc3ccc(F)cc3)ccn12)NC1CCCC1`, the Inhibition in the test with Staphylococcus aureus was 13.37%; with Escherichia coli, -4.53%.

In the case of `Cc1nnc2c(=O)n(CC(=O)Nc3ccccc3F)c3ccccc3n12`, the Inhibition in the test on Staphylococcus aureus is reported as -11.2%; in the test on Escherichia coli, 1.77%.

Take `COc1cccc(Cn2nc3c(=O)n(-c4cccc(Cl)c4C)ccn3c2=O)c1`: the Inhibition in the test with Staphylococcus aureus is listed as -6.87%; in the test on Escherichia coli, -16.22%.

In the case of `COc1cccc(-n2ccn3c(SCC(=O)Nc4ccccc4F)nnc3c2=O)c1`, the values for the Inhibition in the test with Staphylococcus aureus and in the test on Escherichia coli were 8.86% and -8.93%, respectively.

Take `CCc1nnc2c(SCC(=O)Nc3cc(Cl)ccc3OC)nc3ccccc3n12`: the Inhibition is listed as 7.98% in the test on Staphylococcus aureus and 4.84% with Escherichia coli.

Regarding `Cc1cc2nn(CC(=O)NC(C)C)c(=O)n2c(-c2ccc(C(F)(F)F)cc2)n1`, the values for the Inhibition in the test with Staphylococcus aureus and in the test with Escherichia coli were -8.3% and 1.53%, respectively.

Turning to `O=S(=O)(c1ccc2nncn2c1)N(Cc1cc(F)cc(F)c1)c1ccc(F)c(F)c1`, the figures for the Inhibition with Staphylococcus aureus and with Escherichia coli were 8.61% and -4.86%, respectively.

Consider `COc1ccc(NC(=O)c2ccc3nn(CC(=O)Nc4ccc(C(F)(F)F)cc4)c(=O)n3c2)cc1`, for which the Inhibition in the test with Staphylococcus aureus was 9.76%; in the test with Escherichia coli it was -5.89%.

With `Cc1cc(NC(=O)Cn2c(=O)c3nnc(C(C)C)n3c3ccccc32)ccc1Br`, the Inhibition in the test with Staphylococcus aureus worked out at 13.77%; in the test with Escherichia coli it was 0%.
